Assay results: PubChem BioAssay (NCI)
This is part of a sample that, as a whole, favours compounds with a hit. Of some 83,000 tested, about 20% had one in any assay.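 How to read the values: 0–100, growth inhibition (40 = 60% inhibited); 0, no net growth; -100 to 0, cell death (-40 = 40% of starting cells died; -100 = all dead).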 The source made the active and inactive calls. The calls were made as follows: active = growth percent below 10; inactive = the rest.

Test system: HT29 colon
Experiment: NCI-60 one-dose screen, 48 h (100 = growth as untreated, 0 = no growth, -100 = all killed)
Conditions: 10 µM unless noted

For `COC(=O)c1c2c(c(C)[n+]([O-])c1C)C(=O)C(NCc1ccccc1)=CC2=O`, which growth is on record?
Its growth is 12.7% (inactive).

`Oc1nc(NCc2ccccc2)sc1/C=C1\C=Nc2ncccc21` was tested. Which growth did it give?
The growth was 57.9% (inactive).

How did the growth turn out when `C=C1C(=O)O[C@H]2[C@H]1CC/C(COC(=O)/C=C\C(=O)NCc1ccc(Cn3c(=O)sn(CCCCl)c3=O)cc1)=C\CC[C@@]1(C)O[C@@H]21` was run?
Its growth is 46.9% (inactive).

Test system: SNB-75 CNS
Experiment: as above
Conditions: 10 µM unless noted

How did the growth turn out when `CCOC(=O)c1c(NC(=O)c2ccccc2)sc2c3c(ccc12)OCN(C)C3` was run?
The growth was 79.3% (inactive).

For `COc1ccc(NC(=O)c2ccc(Nc3ncnc4c3cnn4-c3cccc(F)c3)cc2)cc1`, which growth is on record?
The growth was 93.9% (inactive).

`COC(=O)c1c(C)nc(C)c2c1C(=O)C=C(NCc1ccccc1)C2=O` was tested. Which growth did it give?
The growth was 88.9% (inactive).

`CS(=O)(=O)Nc1cc(-c2ccc3ncnc(Nc4ccc5c(cnn5Cc5ccncc5)c4)c3c2)cnc1Cl` was tested. Which growth did it give?
The growth was 8.94% (active).

Which growth does the source give for `S=c1ccnc[nH]1` here?
Its growth is 120% (inactive).

`Cc1ccc(S(=O)(=O)c2nc(-c3ccccc3)oc2SCC(N)=O)cc1` was tested. Which growth did it give?
Its growth is 90.4% (inactive).

Which growth does the source give for `CN(C)Cc1ccc(NC(=O)c2cncc(C#Cc3cnc(N)c4ncccc34)c2)cc1C(F)(F)F` here?
Its growth is 82.2% (inactive).

How did the growth turn out when `COc1cc(/C=C/c2cn[nH]c2-c2ccc(C)cc2)cc(OC)c1OC` was run?
Its growth is 29.5% (inactive).

Which growth does the source give for `CCOC(=O)C(CCN(C)C)c1ccccc1` (configuration not stated) here?
The growth was 81.1% (inactive).

`O=C(/C=C/c1ccccc1)N(C1CCCCC1)C1CCCCC1` was tested. Which growth did it give?
The growth was 81.4% (inactive).

`CC1(C)CC[C@]23CC[C@]4(C)[C@H](CC[C@@H]5[C@@]6(C)CCNCC(C)(C)[C@@H]6CC[C@]54C)[C@H]2[C@H]1OC3` was tested. Which growth did it give?
Its growth is 96.8% (inactive).

`Cc1nc2sc(C(=O)Nc3cccc4ccccc34)c(N)c2cc1C(=O)c1ccccc1` was tested. Which growth did it give?
The growth was 11.9% (inactive).

With `Cc1ccc(O)c(NC(=O)c2cccc(Nc3ccnc(C(F)(F)F)c3)c2)c1` as the molecule, how does the growth read?
Its growth is 85% (inactive).

With `N#CSc1c[nH]c2ccc(/C=C/C(=O)/C=C(O)/C=C/c3ccc4[nH]cc(SC#N)c4c3)cc12` as the molecule, how does the growth read?
Its growth is 51.9% (inactive).

Which growth does the source give for `COC(=O)/C(CCC=C(C)C)=C1\[C@@H](OC(C)=O)C[C@@]2(C)[C@H]1C/C(=N/O)[C@H]1[C@@]3(C)CC/C(=N\O)[C@@H](C)[C@@H]3CC[C@@]12C` here?
The growth was 86.9% (inactive).

For `Nc1cccc(-c2ccc(COc3ccc(CC4SC(=O)NC4=O)cc3)cc2)c1` (configuration not stated), which growth is on record?
Its growth is 54.4% (inactive).

With `CCOC(=O)c1cnn(CC(C)O)c1NC(=O)NCc1cccc(F)c1` (configuration not stated) as the molecule, how does the growth read?
Its growth is 104% (inactive).

For `O=S(Nc1ccccc1)c1ccc(Cl)cc1` (configuration not stated), which growth is on record?
The growth was 83.2% (inactive).

With `CCOC(=O)C1=C(CC(O)c2ccc(OC)cc2OC)NC(=O)NC1c1ccccc1` (configuration not stated) as the molecule, how does the growth read?
The growth was 87.3% (inactive).

`CCn1cc(C(=O)O)c(=O)c2cc(F)c(N3CCN(CC(=O)Nc4ccccc4)C(C)C3)c(F)c21` (configuration not stated) was tested. Which growth did it give?
Its growth is 86.1% (inactive).

How did the growth turn out when `CCN(CC)c1ccc(-c2cc(-c3cc(OC)c(OC)c(OC)c3)nc(N3CCC(O)CC3)c2C#N)cc1` was run?
The growth was -41.5% (active).

`C=C(C)[C@@H]1CC[C@]2(C)[C@H](C=CC3=C4C[C@@](C)(CO)CC[C@]4(C)CC[C@]32C)[C@@]1(C)CCCN` was tested. Which growth did it give?
Its growth is -6.45% (active).

`CS(=O)/C(C#N)=C\C=C\c1cccc(Cl)c1` (configuration not stated) was tested. Which growth did it give?
The growth was 22.5% (inactive).

With `CC1=C(Cl)C(=O)c2cc(C)ccc2C1=O` as the molecule, how does the growth read?
The growth was 88.9% (inactive).

With `N#Cc1ccc(O)c(C2=NCC(c3ccc(-c4ccccc4)cc3)O2)c1` (configuration not stated) as the molecule, how does the growth read?
The growth was 26.2% (inactive).

For `CC[C@H](Nc1nc(N)nc(C)c1C#N)c1nc2cccc(CN(C)c3ncc(C(=O)NO)cn3)c2c(=O)n1-c1ccccc1`, which growth is on record?
Its growth is 29.1% (inactive).

`Cc1nc2ccccc2c(/C=C/c2ccc(F)cc2)c1C(=O)/C=C/c1ccccc1` was tested. Which growth did it give?
The growth was 12.1% (inactive).

With `O=C(CN1C(=O)S/C(=C\C(Cl)=C\c2ccccc2)C1=O)NC1CCS(=O)(=O)C1` (configuration not stated) as the molecule, how does the growth read?
Its growth is 57.8% (inactive).

Which growth does the source give for `Nc1[nH]nc2nc(-c3ccccc3)n3c4ccccc4nc3c12` here?
The growth was 87.7% (inactive).

How did the growth turn out when `CC(C)(C)OC(=O)CN1CCc2c(sc3ncnc(N4CCN(c5ccc(F)cc5)CC4)c23)C1` was run?
The growth was 82.6% (inactive).

With `N#Cc1nn(-c2cc(=O)[nH]c3ccc(Br)cc23)c(N)c1C#N` as the molecule, how does the growth read?
The growth was 87.3% (inactive).

Which growth does the source give for `O=c1oc2ccccc2cc1-c1nn(-c2ccccc2)cc1-c1nn[nH]n1` here?
Its growth is 76.2% (inactive).

How did the growth turn out when `COc1ccc(/C=N/NC(=O)Cn2c(-c3ccc(S(C)(=O)=O)cc3)nc3ccccc32)cc1` was run?
The growth was 101% (inactive).

For `CC(C)n1c2ccc(Br)cc2c2c3c(c4c5ccccc5ccc4c21)C(=O)NC3=O`, which growth is on record?
Its growth is 103% (inactive).

With `CCOC(=O)C1=C(c2ccccc2)N=C2N(c3ccccc3)N=C(C(C)=O)N2C1c1ccc(F)cc1` (configuration not stated) as the molecule, how does the growth read?
The growth was 89.4% (inactive).

With `COC1C(O)CC(OC2CC(OC3CC(O[C@@H]4C(=O)c5c(cc6cc(OC7CC(OC8CC(O)C(O)C(C)O8)C(O)C(C)O7)c(C)c(O)c6c5O)CC4[C@H](OC)[C@@H](O)C(C)=O)OC(C)C3O)OC(C)C2O)OC1C` (some centres not stated) as the molecule, how does the growth read?
Its growth is -17.6% (active).

With `COC(=O)c1c2c(c(C)[n+]([O-])c1C)C(=O)C(NCc1ccccc1)=CC2=O` as the molecule, how does the growth read?
The growth was 125% (inactive).

How did the growth turn out when `Oc1nc(NCc2ccccc2)sc1/C=C1\C=Nc2ncccc21` was run?
Its growth is 37.3% (inactive).

`C=C1C(=O)O[C@H]2[C@H]1CC/C(COC(=O)/C=C\C(=O)NCc1ccc(Cn3c(=O)sn(CCCCl)c3=O)cc1)=C\CC[C@@]1(C)O[C@@H]21` was tested. Which growth did it give?
The growth was 88.5% (inactive).
